From PubChem BioAssay (NCATS) come the findings set out here.

Values joined by “and” are separate entries in the source; they are usually repeats but may differ in a detail not shown here. Identical values can stand only once. Results filed as inconclusive are left out. Active and inactive are the calls of the source. Unless noted, calls follow the shape of the dose curve; as a rule, active = well fitted curve in the direction sought with a large enough effect; inconclusive = small, poorly fitted or top-dose-only effect, or another doubt; inactive = no such curve, though single readings can be large; an effect the other way counts as inactive or inconclusive.

Experiment [1] in a line: P-glycoprotein substrates identified in KB-3-1 adenocarcinoma cell line, qHTS therapeutic library screen (AID 1346986). Also: nearly all actives have a fitted effect of over 60% in size.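 Also: potency is read from the fitted curve at half-maximal effect; potency is for cytotoxicity meaning loss of cell viability.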 Summed up:
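Resistance attributable to P-gp was assessed by comparing AC50 in KB-8-5-11 with parental KB-3-1 and by tariquidar reversal. Cells were exposed 72 h and viability read by CellTiter-Glo.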
In general terms: Quantitative high-throughput screening tests each substance at several concentrations.

Experiment [2] is described as follows: P-glycoprotein substrates identified in KB-8-5-11 adenocarcinoma cell line, qHTS therapeutic library screen (AID 1346987). Also: nearly all actives have a fitted effect of over 65% in size. Also: potency is read from the fitted curve at half-maximal effect. In short, it runs like this:
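KB-8-5-11, a colchicine-selected P-gp-overexpressing KB-3-1 subline, was grown without colchicine for the assay. Cells were seeded at 500 cells/well, dosed in concentration-response and incubated 72 h at 37 degree C, 5% CO2. Viability was read by CellTiter-Glo luminescence.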

Experiment [3] can be described thus: Viability counterscreen for antagonist of constitutive androstane receptor (CAR) against the NCATS DSHEA and TCM libraries (AID 1794837).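 Also: compound exposure lasted 24 h before viability reading; 0% is about no effect.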 Summed up:
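Cell viability, CellTiter-Fluor, Ex/Em 405/540 nm, 1 h at 37C. HepG2-CYP2B6-hCAR, 2,500 cells/well; cpds + CITCO 48 uM final (antagonist mode), 24 h, 37C/5% CO2.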

Experiment [4] in a line: Viability counterscreen for agonist of constitutive androstane receptor (CAR) against the NCATS DSHEA and TCM libraries (AID 1794838). Also: 0% is about no effect. In short, it runs like this:
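Viability by CellTiter-Fluor fluorescence, 405/540 nm, after 1 h at 37C. HepG2-CYP2B6-hCAR cells were exposed 24 h to test substances in presence of 0.75 uM PK11195 (final).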
A general note: The purpose of a counterscreen is to sort out artefacts and off-target activity.

The target in experiment [5] is Nuclear receptor subfamily 1 group I member 3 (Homo sapiens) (UniProt Q14994). Description: Primary qHTS for agonist of constitutive androstane receptor (CAR) against the NCATS DSHEA and TCM libraries (AID 1794839).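 Also: HepG2 cells expressing human CAR with a CYP2B6 reporter plus PK11195 antagonist; 0% is about no effect.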 Summed up: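 Luminescence from ONE-Glo luciferase was the agonist read-out in HepG2-CYP2B6-hCAR cells exposed 24 h to test substances. Wells also held the CAR antagonist PK11195 at 0.75 µM final. Viability was by CellTiter-Fluor fluorescence.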
Nuclear receptor subfamily 1 group I member 3 (Homo sapiens), sequence (Q14994 whole entry, looked up): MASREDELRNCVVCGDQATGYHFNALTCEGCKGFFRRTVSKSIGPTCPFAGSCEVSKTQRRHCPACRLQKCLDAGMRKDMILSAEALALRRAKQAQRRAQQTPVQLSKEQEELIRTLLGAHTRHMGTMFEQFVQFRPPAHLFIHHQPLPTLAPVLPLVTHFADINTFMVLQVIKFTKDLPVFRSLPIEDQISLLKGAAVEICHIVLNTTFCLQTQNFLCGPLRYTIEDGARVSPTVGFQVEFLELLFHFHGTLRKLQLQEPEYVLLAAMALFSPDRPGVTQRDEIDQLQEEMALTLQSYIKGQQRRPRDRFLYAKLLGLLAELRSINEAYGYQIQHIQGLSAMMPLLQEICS

The nature of experiment [6]: HepG2 viability counterscreen (readout 2: ATP content) against the NCATS DSHEA and TCM libraries (AID 1794840). Also: 0% is about no effect. In short, it runs like this: (§1)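 1,000 HepG2 cells/well, 4 h attach; compounds ~24 h, 37C/5% CO2. Readout 1: GF-AFC 25 uM final, 30 min, fluorescence 380/510 nm. Readout 2: CellTiter-Glo, 30 min RT, luminescence.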
Experiment [7] in a line: HepG2 viability counterscreen (readout 1: protease activity) against the NCATS DSHEA and TCM libraries (AID 1794841).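 Also: cells exposed to compounds for about 24 h before the protease read; 0% is about no effect.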 In short, it runs like this:
as §1

For experiment [8], the target named is Cytochrome P450 2D6 (Homo sapiens) (UniProt P10635). Description: qHTS for inhibitors of CYP2D6 against the NCATS DSHEA and TCM libraries (AID 1919972). Also: % is scaled to controls: 0 for no effect and ±100 for the full control effect. Summed up: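 Luminescent P450-Glo read-out of CYP2D6 turnover of a luciferin substrate after NADPH-driven reaction of 30-45 min at room temperature. Compounds were first preincubated 15 min with enzyme at titrated concentrations; quinidine was the intraplate control.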
Cytochrome P450 2D6 (Homo sapiens), sequence (P10635 whole entry, looked up): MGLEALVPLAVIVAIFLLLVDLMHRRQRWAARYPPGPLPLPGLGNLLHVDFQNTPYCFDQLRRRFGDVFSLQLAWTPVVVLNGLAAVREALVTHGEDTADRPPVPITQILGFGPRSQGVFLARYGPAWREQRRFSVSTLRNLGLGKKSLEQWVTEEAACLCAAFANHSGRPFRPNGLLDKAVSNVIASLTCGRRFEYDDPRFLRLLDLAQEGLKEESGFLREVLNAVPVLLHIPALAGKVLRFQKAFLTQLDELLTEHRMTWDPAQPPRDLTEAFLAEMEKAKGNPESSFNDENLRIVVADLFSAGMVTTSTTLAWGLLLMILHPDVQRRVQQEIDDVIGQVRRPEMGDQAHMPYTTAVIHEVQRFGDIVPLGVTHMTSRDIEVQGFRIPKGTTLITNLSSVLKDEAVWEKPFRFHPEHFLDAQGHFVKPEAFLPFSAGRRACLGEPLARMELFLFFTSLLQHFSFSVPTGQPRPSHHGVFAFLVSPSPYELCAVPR

Experiment [9] addresses Cytochrome P450 2C9 (Homo sapiens) (UniProt P11712). The experiment is described as follows: qHTS for inhibitors of CYP2C9 against the NCATS DSHEA and TCM libraries (AID 1919973). Also: potency is read from the fitted curve at half-maximal effect. Summed up:
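Luminescent P450-Glo format: compounds preincubated 15 min with enzyme and luciferin substrate, reaction run 30-45 min after NADPH regeneration solution. Intraplate controls: ketoconazole for CYP3A4 and CYP2C19, sulfaphenazole for CYP2C9.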

The nature of experiment [10]: KB-3-1 P-gp reporter qHTS against the NCATS DSHEA and TCM libraries (AID 1919975). Also: 0% is about no effect. In short, it runs like this:
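CellTiter-Glo luminescence viability readout; KB-3-1 parental cells, 500/well, attached ~4 h, then compound for ~72 h, 37C, 5% CO2. Bortezomib intraplate control.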

For experiment [11], the target named is Cytochrome P450 1A2 (Homo sapiens) (UniProt P05177). Description: qHTS for inhibitors of CYPIA2 against the NCATS DSHEA and TCM libraries (AID 1919976).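 Also: light from luciferin formed by CYP1A2 from a pro-luciferin substrate; series mostly up to about 37 µM; % is scaled to controls: 0 for no effect and ±100 for the full control effect.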 Summed up: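 Human CYP1A2 with pro-luciferin substrate (typically 100 mM KPO4), 15 min preincubation with compound, then 1x NADPH regeneration for 30-45 min at room temperature in the dark. Luciferin quantified by luciferase luminescence; furafylline intraplate control.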
Cytochrome P450 1A2 (Homo sapiens), sequence (P05177 whole entry, looked up): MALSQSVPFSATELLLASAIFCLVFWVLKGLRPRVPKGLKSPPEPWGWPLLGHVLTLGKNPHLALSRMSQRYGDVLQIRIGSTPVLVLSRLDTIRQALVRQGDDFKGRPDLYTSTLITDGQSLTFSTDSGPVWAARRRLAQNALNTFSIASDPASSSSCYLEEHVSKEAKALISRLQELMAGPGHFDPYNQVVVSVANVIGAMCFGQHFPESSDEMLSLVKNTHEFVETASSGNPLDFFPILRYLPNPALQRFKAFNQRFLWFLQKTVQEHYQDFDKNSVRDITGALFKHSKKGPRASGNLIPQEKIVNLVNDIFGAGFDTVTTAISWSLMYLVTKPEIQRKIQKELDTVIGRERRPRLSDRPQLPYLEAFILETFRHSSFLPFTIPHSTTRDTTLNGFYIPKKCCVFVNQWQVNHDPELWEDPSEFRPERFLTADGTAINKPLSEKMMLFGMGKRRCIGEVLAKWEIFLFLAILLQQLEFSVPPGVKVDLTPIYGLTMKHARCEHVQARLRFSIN

Experiment [12] can be described thus: qHTS Counterscreen for compound interference against the NCATS DSHEA and TCM libraries (AID 1919978).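 Also: compounds preincubated with 1 µM D-luciferin or buffer before detection reagent; % of control where 0% means no effect.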 To be noted: firefly luciferase detection reagent interference, luminescence. Summed up:
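Luminescence counterscreen for detection-kit interference: compounds at 19.5 nM–39.8 uM final, 15 min RT with 1 uM D-luciferin or buffer only; detection reagent added, 30 min RT, then read.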

Experiment [13] can be described thus: Dual reporter qHTS for agonist of Pregnane X Receptor (hPXR) against the NCATS DSHEA and TCM libraries: Fluorescence readout (AID 1920058). Also: 0% is about no effect. In short, it runs like this:
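hPXR-Luc HepG2 cells, 2000/well in charcoal-stripped serum, attached 5 h, dosed for ~24 h at 37 °C. Fluorescence read is CellTiter-Fluor viability (Ex/Em 405/540 nm); rifampicin positive, tetraoctyl ammonium bromide (92 µM) cytotoxicity controls.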

Experiment [14] addresses Nuclear receptor subfamily 1 group I member 2 (Homo sapiens) (UniProt O75469). Description: Dual reporter qHTS for agonist of Pregnane X Receptor (hPXR) against the NCATS DSHEA and TCM libraries: Luminescence readout (AID 1920059). Also: 0% is about no effect. In short, it runs like this:
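hPXR-LucHepG2 cells in phenol red-free DMEM with 5% charcoal-stripped FBS, 2000 cells/well, attached 5 h, then exposed 24 h at 37C to compounds; rifampicin as positive agonist control (2.8 nM–92 uM). Luciferase luminescence read.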

Experiment [15] has the same target. Description: Dual reporter qHTS for antagonist of Pregnane X Receptor (hPXR) against the NCATS DSHEA and TCM libraries: Luminescence Readout (AID 1920060).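 Also: HepG2 cells carrying hPXR luciferase reporter stimulated with rifampicin at 2 µM; 0% is about no effect.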 Summed up: (§2)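 In antagonist mode, 2 uM rifampicin was added to hPXR-Luc HepG2 cells alongside test substances, incubated 24 h at 37 C; luminescence gave reporter activity, and CellTiter-Fluor fluorescence (405/540 nm) gave viability.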

Experiment [16] in a line: Dual reporter qHTS for antagonist of Pregnane X Receptor (hPXR) against the NCATS DSHEA and TCM libraries: Fluorescence Readout (AID 1920061). Also: 0% is about no effect. Summed up: as §2
Experiment [17] is described as follows: Primary qHTS for inhibitors of nuclear receptor binding SET domain protein 2 (NSD2) in an isogenic RCH-ACV NSD2 p.E1099K mutant (9B) (AID 1645876). Also: potency is read from the fitted curve at half-maximal effect; nearly all actives have a fitted effect of over 70% in size.
Experiment [18] in a line: Primary qHTS for inhibitors of nuclear receptor binding SET domain protein 2 (NSD2) in an RCH-ACV wild type WT cells (2C) (AID 1645877). Also: potency is read from the fitted curve at half-maximal effect; nearly all actives have a fitted effect of over 70% in size.
Experiment [19] addresses Glutathione peroxidase 1 (Homo sapiens) (UniProt P07203). Description: Primary qHTS Assay for Inhibitors of Recombinant Selenoprotein Glutathione Peroxidase 1 (GPX1) (AID 1845191). Also: nearly all actives have a fitted effect of over 65% in size. In short, it runs like this:
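Recombinant GPX1 (10 nM final) was preincubated with compound for 30 min at room temperature, then reacted with 1 mM GSH, 0.5 mM CHP, 0.5 mM NADPH and 100 nM glutathione reductase; NADPH fluorescence (340/450 nm) was read at 0 and 15 min.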

Experiment [20] addresses Phospholipid hydroperoxide glutathione peroxidase GPX4 (Homo sapiens) (UniProt P36969). The experiment is described as follows: Primary qHTS Assay for Inhibitors of Recombinant Selenoprotein Glutathione Peroxidase 4 (GPX4) (AID 1845192). Also: series mostly up to about 50 µM; % is scaled to controls: 0 for no effect and ±100 for the full control effect; nearly all actives have a fitted effect of over 65% in size. As to conditions: outcome: dose series up to 50 µM unless noted. Summed up: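 GR-coupled readout: 100 nM GR, 1 mM GSH, 0.5 mM NADPH; NADPH fluorescence (ex 340/em 450 nm) read at t=0 and after 15 min RT. GPX4 200 nM, preincubated 30 min with compound; substrate 0.5 mM CHP.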

Experiment [21] is described as follows: qHTS drug screen for cell cycle checkpoint inhibitors in PARPi-resistant BRCA-mutant ovarian cancer cell lines. (AID 1963452; calls by dose curve). To be noted: PEO1/OlaR viability, CellTiter-Glo luminescence, 96 h, stronger effect = lower value. Summed up:
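PEO1, PEO4 and PEO1/OlaR ovarian cancer cells, 600 per well, exposed 96 h at 37C to a dilution series. Viability read by CellTiter-Glo luminescence, normalized to DMSO and empty wells; activity summarized as Z-AUC.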

For experiment [22], the system named is Zika virus NS2B-NS3 protease. Description: Primary screen GU AMC qHTS for Zika virus inhibitors (AID 1347154).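 Also: 0% = no-inhibitor control and -100% = no-enzyme control; nearly all actives have a fitted effect of over 70% in size.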 In short, it runs like this:
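Unlinked Zika NS2B hydrophilic domain/NS3 protease domain noncovalent complex (25 nM final) in 10 mM Tris-HCl pH 8.0, 0.01% Tween 20, with AMC peptide substrate. Fluorescence (ex 340, em 450 nm) change over 15 min, room temperature; percent inhibition fitted to 4-parameter Hill equation.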

Glutathione peroxidase 1 (Homo sapiens), sequence (P07203 whole entry, looked up): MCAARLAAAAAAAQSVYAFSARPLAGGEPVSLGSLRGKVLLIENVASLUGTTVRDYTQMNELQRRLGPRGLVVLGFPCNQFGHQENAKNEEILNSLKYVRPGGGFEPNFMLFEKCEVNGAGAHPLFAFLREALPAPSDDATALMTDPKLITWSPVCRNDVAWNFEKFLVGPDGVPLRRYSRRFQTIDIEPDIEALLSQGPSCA
Nuclear receptor subfamily 1 group I member 2 (Homo sapiens), sequence (O75469 whole entry, looked up): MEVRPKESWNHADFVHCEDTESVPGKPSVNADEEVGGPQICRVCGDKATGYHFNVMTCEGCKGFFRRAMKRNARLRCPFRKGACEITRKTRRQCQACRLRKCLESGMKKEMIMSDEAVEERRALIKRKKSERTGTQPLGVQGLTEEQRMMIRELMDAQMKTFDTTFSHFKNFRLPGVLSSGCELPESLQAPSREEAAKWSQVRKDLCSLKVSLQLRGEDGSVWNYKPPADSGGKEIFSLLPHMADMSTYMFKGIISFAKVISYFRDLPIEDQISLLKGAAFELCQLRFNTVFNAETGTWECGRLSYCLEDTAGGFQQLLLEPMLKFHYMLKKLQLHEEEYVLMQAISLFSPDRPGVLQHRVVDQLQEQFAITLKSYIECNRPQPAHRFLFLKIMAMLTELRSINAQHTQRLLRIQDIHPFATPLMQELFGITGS
Cytochrome P450 2C9 (Homo sapiens), sequence (P11712 whole entry, looked up): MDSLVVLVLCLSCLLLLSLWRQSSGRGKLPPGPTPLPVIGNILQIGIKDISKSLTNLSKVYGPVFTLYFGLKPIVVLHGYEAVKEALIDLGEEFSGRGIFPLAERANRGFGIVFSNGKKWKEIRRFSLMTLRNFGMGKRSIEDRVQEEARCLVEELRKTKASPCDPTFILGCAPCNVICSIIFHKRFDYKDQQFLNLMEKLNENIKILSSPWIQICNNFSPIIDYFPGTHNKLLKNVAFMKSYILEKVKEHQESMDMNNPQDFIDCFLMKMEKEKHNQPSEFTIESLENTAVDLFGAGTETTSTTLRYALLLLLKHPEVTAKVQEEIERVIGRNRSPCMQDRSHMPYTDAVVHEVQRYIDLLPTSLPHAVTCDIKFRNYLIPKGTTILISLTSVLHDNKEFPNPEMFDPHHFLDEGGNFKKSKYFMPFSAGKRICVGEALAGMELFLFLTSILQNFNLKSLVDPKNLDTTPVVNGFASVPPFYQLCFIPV
Phospholipid hydroperoxide glutathione peroxidase GPX4 (Homo sapiens), sequence (P36969 whole entry, looked up): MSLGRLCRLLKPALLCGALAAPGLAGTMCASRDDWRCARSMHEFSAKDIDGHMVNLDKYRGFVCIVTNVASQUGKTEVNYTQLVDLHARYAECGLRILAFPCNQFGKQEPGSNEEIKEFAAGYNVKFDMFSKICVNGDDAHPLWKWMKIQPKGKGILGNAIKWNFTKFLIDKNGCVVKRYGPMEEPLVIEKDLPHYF

Consider `O=C(O[C@@H]1Cc2c(O)cc(O)cc2O[C@H]1c1cc(O)c(O)c(O)c1)c1cc(O)c(O)c(O)c1`, for which the Potency entry in [1] and in experiment [2] was “inactive” throughout. The compound was classed as inactive in experiment [3], in [4], in [5], in experiment [6], in experiment [7] and in experiment [8]. Moreover, the result in experiment [10], in experiment [11], in [13], in [14], in experiment [15] and in experiment [16] was inactive. Also, the Potency in experiment [9] was 12600 nM (active). In addition, the max response in [12] is -4.04% (inactive).

On to `O=C1c2ccccc2-c2c(NCCc3ccccc3)c(=O)[nH]c3cccc1c23`, for which the Potency is 1030 nM (active) in [1], 1160 nM (active) in experiment [2], 5.17 µM (active) in experiment [17] and 4.61 µM (active) in experiment [18]. Further, the Potency result in experiment [19] is “inactive”.

As to `N#Cc1ccc(-c2c(-c3ncn[nH]3)sc(N3CCOCC3)c2C#N)c(F)c1`, the Potency in experiment [1] is 2060 nM (active); in experiment [2] it was 5800 nM (active); in experiment [17], 1.03 µM (active) and 934 nM (active); in experiment [18], 651 nM (active) and 1.18 µM (active). For the same compound, the Potency entry in [19] and in [20] was “inactive” throughout. The figures for the Z-AUC in [21], in [21] (measured here: PEO1 parental Z-AUC) and in experiment [21] (measured here: PEO4 Z-AUC) were -1.04 (inactive), -1.47 and -1.34, respectively.

As for `COc1cc(OC)c(/C=C2\C(=O)Nc3ccccc32)c(OC)c1`, the Potency was 920 nM (active) in [1], 920 nM (active) in experiment [2], 1.03 µM (active) in experiment [17] and 0.92 µM (active) in experiment [18]. Further, the Potency result in experiment [19] is “inactive”.

`Cc1cc(F)c(Nc2ncnc3cc(OCc4ccccc4)ccc23)cc1O`: the Potency result in experiment [1], in [22] and in experiment [19] was “inactive” each time. In addition, the values for the Potency in [17] and in experiment [18] were 3.66 µM (active) and 3.26 µM (active), respectively.
